# “And” between values parts separate entries of the source, which are not always exact repeats. Equal values may be shown once. Results filed as inconclusive are left out. The source made the active and inactive calls. Calls follow the shape of the dose curve; as a rule, active = well fitted inhibition curve with a large enough effect; inconclusive = small, poorly fitted or top-dose-only effect; inactive = no such curve, though single readings can be large or run the other way.
# Test: Primary qHTS for inhibitors of nuclear receptor binding SET domain protein 2 (NSD2) in an RCH-ACV wild type WT cells (2C) (AID 1645877); also: nearly all actives have a fitted effect of over 70% in size
# Conditions: RCH-ACV (leukaemia line) NSD2 WT (2C) viability, CellTiter-Glo, 72 h; series mostly up to 44.9 µM
# Source text: Assay Provider: Jonathan D. Licht, MD
# University of Florida College of Medicine, Gainesville, FL
# Mutations in epigenetic regulators are common in relapsed pediatric acute lymphoblastic leukemia (ALL). Here, we uncovered the mechanism underlying the relapse of ALL driven by an activating mutation of the NSD2 histone methyltransferase (p.E1099K). […] Correction of this mutation restored glucocorticoid sensitivity. The transcriptional response to glucocorticoids was blocked in NSD2 mutant cells due to depressed glucocorticoid receptor (GR) levels and the failure of glucocorticoids to autoactivate GR expression. […] Pre-treatment of NSD2 p.E1099K cell lines and PDX samples with PRC2 inhibitors reversed glucocorticoid resistance in vitro and in vivo.
# High-throughput drug screening of isogenic RCH-ACV cell lines was performed at the National Center for Advancing Translational Science (NCATS), National Institutes of Health as previously described (1). Briefly, isogenic RCH-ACV NSD2 p.E1099K mutant (9B) and WT cells (2C) were plated at 500 cells/well in a 1536-well plate with a 72-hour incubation with compounds prior to addition of CellTiter-Glo to assess cell viability. NCATS libraries screened include: NPC, MIPE 5.0, Kinase and NPACT. To determine compound activity in the qHTS assay, the concentration-response data for each sample was plotted and modeled by a four-parameter logistic fit yielding IC50 and efficacy (maximal response) values. The area under the curve (AUC) of the dose-response curve ensures both efficacy (magnitude of cell killing) and potency (concentration that elicits cell killing) are accounted for in the analysis of activity.
# 1. Tobie D Lee, Olivia W Lee, Kyle R Brimacombe, Lu Chen, Rajarshi Guha, Sabrina Lusvarghi, Bethilehem G Tebase, Carleen Klumpp-Thomas, Robert W Robey, Suresh V Ambudkar, Min Shen, Michael M Gottesman, Matthew D Hall. A High-Throughput Screen of a Library of Therapeutics Identifies Cytotoxic Substrates of P-glycoprotein. Mol Pharmacol. 2019, Nov;96(5):629-640.
# Potency is read from the fitted curve at half-maximal effect.
row,SMILES,Potency
1,C[C@H]1[C@@H](OC(=O)CCC(=O)O)O[C@@H]2O[C@@]3(C)CC[C@@H]4[C@H](C)CC[C@@H]1[C@@]24OO3,1.48 µM (active)
2,CC(C)(C)c1nc2c3cc[nH]c(=O)c3c3cc(F)ccc3c2[nH]1,0.468 µM (active)
3,COc1ccc(Nc2cc(-c3cnc(N)nc3)nc(N3CCOCC3)n2)cn1,0.59 µM (active)
4,CC(C(C)N1CC(=O)NC(=O)C1)N1CC(=O)NC(=O)C1 (stereo not given),3.32 µM (active)
5,CC(C)NC[C@@H](C(=O)N1CCN(c2ncnc3c2[C@H](C)C[C@H]3O)CC1)c1ccc(Cl)cc1,2.63 µM (active)
6,c1coc(CNc2ncnc3nc[nH]c23)c1,inactive
7,O=C(NC1CC1)c1cccc(-c2ccc3c(NC(=O)C4CC4)n[nH]c3c2)c1,5.25 µM (active)
8,COc1cccc2c1C(=O)c1c(O)c3c(c(O)c1C2=O)C[C@@](O)(C(=O)CO)C[C@@H]3O[C@H]1C[C@H](N)[C@@H](O)[C@H](C)O1,0.0468 µM (active)
9,NC(=O)Nc1sc(-c2ccc(F)cc2)cc1C(N)=O,3.72 µM (active)
10,Oc1ccc([C@@H]2Oc3ccc(O)cc3[C@@H]3CCC[C@@H]32)cc1,5.9 µM (active)
11,CCC(C(=O)O)C1CCC(C)C(C(C)C(O)C(C)C(=O)C(CC)C2OC3(C=CC(O)[C@@]4(CC[C@](C)(C5CC[C@@](O)(CC)C(C)O5)O4)O3)C(C)CC2C)O1 (stereo not given in full),0.417 µM (active)
12,COc1cc(C[C@@H](CO)[C@H](CO)Cc2ccc(O)c(OC)c2)ccc1O,inactive
13,c1cncc(CN2CCC(n3ncc4c(N5CCOCC5)nc(-c5ccc6[nH]ccc6c5)nc43)CC2)c1,1.15 µM (active) and 1.05 µM (active)
14,CCN(CC)Cc1ccc2cc(COC(=O)Nc3ccc(C(=O)NO)cc3)ccc2c1,230 nM (active) and 525 nM (active)
15,CC(C)n1cnc2c(NCCc3ccc(O)cc3)nc(-c3csc4ccccc34)nc21,26.3 µM (active)
16,COc1cc(C)c(Sc2cnc(NC(=O)c3ccc(CNC(C)C(C)(C)C)cc3)s2)cc1C(=O)N1CCN(C(C)=O)CC1 (stereo not given),4.68 µM (active)
17,COC(=O)[C@H](CCCN=C(N)N)NS(=O)(=O)c1ccc(C)cc1,inactive
18,O=C1c2cccc(O)c2C(=O)c2c(O)cc(CO)cc21,inactive
19,CC(=O)OC[C@@H]1O[C@@H](n2ccc(=O)[nH]c2=O)[C@H](OC(C)=O)[C@H]1OC(C)=O,inactive
20,COc1cc2c(cc1OC)[C@@H]1C(=O)c3ccc4c(c3O[C@@H]1CO2)C=CC(C)(C)O4,18.4 µM (active) and 5.9 µM (active)

row,SMILES,Potency
1,CNC(=O)Nc1ccc(-c2nc(N3CC4CCC(C3)O4)c3cnn(C4CCC5(CC4)OCCO5)c3n2)cc1,0.118 µM (active)
2,c1ccc2c(Oc3nc(Nc4ccc(N5CCOCC5)cc4)c4ncn(C5CCCCC5)c4n3)cccc2c1,inactive
3,Nc1nc(=O)n([C@H]2C[C@H](O)[C@@H](CO)O2)cc1F,0.0148 µM (active)
4,CN(C)CCN1C(=O)c2cccc3cc(N)cc(c23)C1=O,4.17 µM (active)
5,COC[C@H](NC(=O)c1cnc(C)s1)C(=O)N[C@@H](COC)C(=O)N[C@@H](Cc1ccccc1)C(=O)[C@@]1(C)CO1,0.0833 µM (active)
6,O=C(Nc1cccc(Nc2ncc(Br)c(NCCc3cnc[nH]3)n2)c1)N1CCCC1,0.59 µM (active)
7,CC(C)(N)c1ccc(-c2nc3ccccc3nc2-c2ccccc2)cc1,20.5 µM (active)
8,O=C(O)c1ccc(Nc2ncc3c(n2)-c2ccc(Cl)cc2C(c2c(F)cccc2F)=NC3)cc1,325 nM (active) and 372 nM (active)
9,CCOc1cc2c(c(F)c1OCC)C(=N)N(CC(=O)c1cc(N3CCOCC3)c(OC)c(C(C)(C)C)c1)C2,16.3 µM (active)
10,C[C@](Cc1c[nH]c2ccccc12)(NC(=O)OC1C2CC3CC(C2)CC1C3)C(=O)NC[C@H](NC(=O)CCC(=O)O)c1ccccc1 (stereo not given in full),inactive
11,C#CCC(Cc1cnc2nc(N)nc(N)c2n1)c1ccc(C(=O)N[C@@H](CCC(=O)O)C(=O)O)cc1 (stereo not given in full),0.0053 µM (active)
12,C=C(C)[C@@H]1CC[C@]2(C)CC[C@]3(C)[C@H](CC[C@@H]4[C@@]5(C)CC[C@H](O)C(C)(C)[C@H]5CC[C@]43C)[C@@H]12,inactive
13,COc1cc(C(C)C)c(Oc2cnc(NC(CO)CO)nc2N)cc1I,inactive
14,CN1CCCN(C(=O)c2cccc(-c3ccc(C=C4C(=O)Nc5ccc(Cl)cc54)o3)c2)CC1,0.184 µM (active)
15,Oc1ccc(-c2ccc(-c3cc(Nc4cccc(CNC5CC5)c4)n[nH]3)cc2)c(O)c1,1.86 µM (active)
16,C[C@H](O)[C@@H]1C(=O)N2C(C(=O)O)=C(S[C@@H]3CN[C@H](CNS(N)(=O)=O)C3)[C@@H](C)[C@@H]12,inactive
17,Cc1cncc2cccc(S(=O)(=O)N3CCCN(C(=O)CN)C[C@@H]3C)c12,1.45 µM (active)
18,CC(C)C[C@H](NC(=O)CNC(=O)c1cc(Cl)ccc1Cl)B1OC(=O)CC(CC(=O)O)(C(=O)O)O1 (stereo not given in full),0.118 µM (active)
19,CCNC(=O)c1cc2c(-c3cc(OCCN4CCCC4)c(Cl)cc3Cl)nc(N)nc2s1,0.512 µM (active)
20,CC(C)[C@H](CO)Nc1nc(Nc2cccc(Cl)c2)c2ncn(C(C)C)c2n1,9.34 µM (active)

# Reference: PubChem BioAssay (NCATS)
